MITF primary = human MITF inhibition, primary screen | O75030 | AlphaScreen MITF homodimerization, bead proximity signal | inhibition, % at 2.6 µM | hit rate 0.91% among 650,000 | AID 1259374; in the data active = inhibition above about 50%
GPR151 ag = human GPR151 activation. Q8TDV0. PathHunter beta-arrestin GPR151 cells, luminescence. activation, % at 11.2 µM. hit rate 1% among 650,000; in the data active = activation above about 4.9%
Target sequence (Q8TDV0 whole entry, looked up): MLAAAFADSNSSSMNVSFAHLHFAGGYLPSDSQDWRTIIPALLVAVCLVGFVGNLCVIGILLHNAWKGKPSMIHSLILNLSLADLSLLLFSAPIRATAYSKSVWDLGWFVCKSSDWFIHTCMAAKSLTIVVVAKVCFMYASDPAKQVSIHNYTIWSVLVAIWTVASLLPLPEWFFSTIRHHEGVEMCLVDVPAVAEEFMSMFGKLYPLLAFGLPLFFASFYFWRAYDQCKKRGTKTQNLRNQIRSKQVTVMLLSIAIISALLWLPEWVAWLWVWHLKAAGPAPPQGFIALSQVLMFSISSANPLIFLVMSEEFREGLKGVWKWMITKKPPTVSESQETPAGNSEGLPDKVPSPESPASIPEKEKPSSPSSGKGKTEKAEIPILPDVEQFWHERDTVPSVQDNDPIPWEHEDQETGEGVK
TEAD-YAP inh = TEAD-YAP interaction inhibition | HEK-TIYL cells, TEAD-Gal4/YAP UAS-luciferase luminescence | hit rate 1.4% among 640,000 | inhibition, % at 9.12 µM; in the data active = inhibition above about 32%
FBW7 act = human FBW7 E3 ligase activation, primary screen. normalized activity (activation), % at 26.1 µM. hit rate 0.13% among 650,000. AlphaScreen FBW7–phospho-cyclin E peptide binding, activator screen. Q969H0. AID 1259310; in the data active = normalized activity above about 1.9%;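 also: purified mutant Fbw7 with reduced substrate affinity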
Hits are given with their value; 0 = inactive. Most compounds without a hit are left out; they make up all but 3.4% or so of the library.

SMILES	MITF primary	GPR151 ag	TEAD-YAP inh	FBW7 act
O=C(COc1cccc2ccc(N3CCCC3)nc12)Nc1ccc2c(c1)OCO2	0	0	0	0
O=[N+]([O-])c1nn(-c2ccc(Cl)cc2)n(O)c1=Nc1ccccc1F	0	0	38	0
COCCn1c(SCC#N)nnc1-c1ccc(O)cc1	0	0	0	0
CC(C)(C)c1ccc(-c2ncc3ccccn23)cc1	0	0	72	0
CCOc1ccc(-c2cc(C(=O)Nc3cc(=O)n(C)c(=O)n3C)c3ccccc3n2)cc1	0	0	76	0
Cc1ccc(C(=O)NCCc2ccccc2)cc1	0	0	82.2	0
O=C(COc1ccccc1Br)NCc1ccccc1	0	0	0	0
COC(=O)CC1C(=O)NC2CCCCC2N1C(=O)Nc1ccccc1 (stereo not given)	0	0	0	0
O=C(CCn1c(=O)oc2ccccc21)Nc1cc(Cl)ccc1Cl	0	0	0	0
Cc1cc(F)ccc1NS(=O)(=O)c1ccccc1Br	0	0	0	0
CCOc1ccc(S(=O)(=O)Nc2ccccc2OC)cc1	0	0	42	0
Clc1nc(N2CCOCC2)nc(N(c2ccccc2)c2ccccc2)n1	0	0	0	0
COc1ccc(C(=O)N/N=C(/C)c2ccc(OC)cc2OC)cc1	0	0	0	0
CC(C)n1cnc2c(NC3CCN(Cc4ccccc4)CC3)nc(N3CCCC3CO)nc21 (stereo not given)	0	0	36	0
CC(=O)NC(=S)Nc1sc2c(c1C#N)CCCCC2	0	0	65.9	0
CCSc1nc2c(c(=O)[nH]c(=O)n2C)n1CCc1ccc(OC)cc1	0	0	43	0
Cc1ccc(Nc2nc(N)c3ccccc3n2)cc1	0	0	90.2	0
COc1ccccc1C(=O)Oc1ccc(C)cc1-n1nc2ccccc2n1	0	0	0	0
CC(C)n1cnc2c(NCc3nc4ccccc4[nH]3)nc(N3CCN(Cc4ccc5c(c4)OCO5)CC3)nc21	0	0	68.2	0
O=C(Nc1ccc(F)cc1F)c1cnn2c(C(F)(F)F)cc(-c3cccs3)nc12	0	0	0	0
COc1ccccc1C(=O)N/N=C/c1c(O)ccc2ccccc12	0	0	37	0
Cc1nnc(SCC(=O)Nc2cc(Cl)ccc2O)s1	0	0	0	0
OCCC1CN(Cc2ccc(F)cc2)CCN1Cc1ccccc1F (stereo not given)	0	0	0	0
c1cc2ccc3ncc(-c4ccc(-c5ccn[nH]5)cc4)cc3c2cn1	0	0	0	2.0
O=C(CCl)NCCOc1ccccc1	0	0	35.6	0
SMILES	MITF primary	GPR151 ag	TEAD-YAP inh	FBW7 act
COc1ccc(C[C@@H]2NC(=O)[C@H]3CN(C(=O)c4ccc(-c5ccccc5)cc4)CCN3C2=O)cc1	0	0	0	0
O=C(COc1ccccc1)N1CCN(c2ccc(Nc3ccccn3)nn2)CC1	0	0	0	0
O=C(Nc1cccc(Br)c1)c1cc(S(=O)(=O)N2CCCC2)ccc1Cl	0	0	35	0
Cc1ccc(OCC(=O)N2CCC[C@@H]3CN(C(=O)Cc4ccc(F)cc4)CC[C@H]32)cc1	0	0	0	0
C=CCSc1ncnc2sc3c(c12)CCCC3	0	0	0	0
COC(=O)c1c(C)oc2c1cc(NS(=O)(=O)c1ccccc1)c1ccccc12	0	0	0	0
Cc1cc(C)n2nc(C(=O)N/N=C/c3cc(Cl)ccc3O)nc2n1	55.9	0	0	0
COc1ccccc1N1CCN(C(=O)Cn2cnc3sc(C)c(S(=O)(=O)N4CCOCC4)c3c2=O)CC1	0	0	0	0
Oc1ccc(CCNc2ccnc(Nc3ccc(N4CCOCC4)cc3)n2)cc1	0	0	44.5	0
CC(C(=O)c1ccc(-c2ccccc2)cc1)[n+]1ccc2ccccc2c1 (stereo not given)	0	0	56	0
Cc1cc(C=C2C(=O)N(C)C(=O)N(C)C2=O)c(C)n1-c1ccc(Cl)c(C(=O)O)c1	0	0	0	0
O=C1Cc2cc(S(=O)(=O)NC3CCCCCC3)ccc2N1	0	0	0	0
Cc1ccc(C#N)c(SCc2nnc(-c3ccc(Cl)cc3)o2)n1	0	0	68.2	0
CS(=O)(=O)N1CCN(c2ccccc2NC(=O)c2ccc([N+](=O)[O-])o2)CC1	0	0	0	0
CC(=O)N(Cc1cccs1)Cc1cc2ccc(C)c(C)c2[nH]c1=O	0	0	0	0
Cc1cc(/C=C2/C(=O)NC(=O)N(Cc3ccco3)C2=O)c(C)n1-c1ccc(F)cc1	0	0	0	0
Cc1c(NC(=O)/C(=C\c2ccccc2)NC(=O)c2ccccc2)c(=O)n(-c2ccccc2)n1C	0	0	0	1.9
COc1ccc2cc3cc(C(=O)NC4CCN(Cc5ccccc5)CC4)oc3nc2c1	0	0	90	0
CCCn1c(N2CCN(Cc3ccc(C)cc3)CC2)nc2c1c(=O)[nH]c(=O)n2C	0	0	0	0
CCOc1ccc(S(=O)(=O)Nc2cc([N+](=O)[O-])ccc2OC)cc1	0	0	51	0
COc1cc(C(=O)NCCOc2cc(C)cc(C)c2)cc(OC)c1OC	0	0	52	0
CC(=O)NC1(c2ccccc2)CCN(C(=O)C2CC2)CC1	0	0	0	0
Cc1ccc(-c2nc3cccnc3s2)cc1NC(=O)c1cc(Br)ccc1Cl	0	0	0	0
COc1cc(/C=c2/sc3nc4ccccc4n3c2=O)cc(I)c1OC	0	0	0	0
FC(F)(F)c1ccc(Cn2cnc3c(NC4CCN(Cc5ccccc5)CC4)nc(Nc4ccccc4)nc32)cc1	0	0	0	0
SMILES	MITF primary	GPR151 ag	TEAD-YAP inh	FBW7 act
CCOc1ccc(Nc2ccc3ccccc3n2)cc1	0	0	41.1	0
O=C(O)/C=C/c1cccc(-c2cnc3ccc(NC4CCOCC4)nn23)c1	0	0	0	0
CC(=O)c1cccc(-c2nc(NCCN(C(C)C)C(C)C)c3ncn(-c4ccccc4)c3n2)c1	0	0	0	0
CCOC(=O)C1=NNC2C(=O)N(c3ccc(CC)cc3)C(=O)C12 (stereo not given)	0	0	0	0
Cc1ccc(C(=O)Nc2cc(C)c(O)cc2C)cc1	0	0	65	0
Clc1cccc(OCCn2cncn2)c1Cl	0	0	0	0
O=C(N/N=C/c1cc(Br)ccc1O)c1cccs1	0	0	39.7	0
Cc1cccc(CSc2nnc(CNC(=O)c3ccccc3)o2)c1	0	0	0	0
COc1ccc(-c2nc(Nc3ccc(NC(C)=O)cc3)c3ncn(C(C)C)c3n2)cn1	0	0	35	0
N#C/C(=C\c1ccc(F)cc1)c1nc(-c2ccccc2)cs1	0	0	0	0
CC(C)N(C(=O)c1ccc(-c2nc3ccccc3s2)cc1)C(C)C	0	0	54	0
COc1cc(NC(=O)c2ccc([N+](=O)[O-])o2)c(OC)cc1Cl	0	0	0	0

Screening results: PubChem BioAssay, The Scripps Research Institute Molecular Screening Center
